This passage reports z-score results from PubChem BioAssay AID1918990 (ICCB-Longwood Screening Facility, Harvard Medical School, 2023).

Molecules are shown by their SMILES. The whole screen tested about 29,000 compounds, of which about 85 (0.3%) were called active.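 How the source made its calls: active means replicate mean overnight rise in green fluorescent reporter signal, 3 or more SD over negative controls; inactive means the rest.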 Only a selection was taken, and actives are over-represented in it overall.

The test is described as follows: activators of Burkholderia fixLJ two-component system, primary screen, B. multivorans, GFP reporter (AID 1918990). The conditions noted are these: B. multivorans fixK-promoter GFP reporter, 18 h; active compounds read high.
Regarding `Cc1ccc(NC(=O)NC(C)c2c(-n3cccc3)sc(C)c2C)c(C)c1` (centres undefined), the z-score is -1.6 (inactive). Regarding `Cc1ccc(NC(=O)C(Cc2ccccc2)NS(=O)(=O)c2ccc3c(c2)oc(=O)n3C)cc1C` (centres undefined), the z-score was 0.54 (inactive).

In the case of `COc1ccc(CNC(=O)c2cc3c(=O)[nH]c4ccc(C)cc4c3s2)c(OC)c1`, the z-score was -1.16 (inactive). Consider `Cc1nc2nc(SCC(=O)N(Cc3ccccc3)C(C)C)nn2c(C)c1Cc1ccccc1Cl`, for which the z-score was -2.35 (inactive). Turning to `COc1cc2nc(NCC(C)c3ccccc3)n3nc(-c4ccccc4)nc3c2cc1OC` (centres undefined), the z-score was -0.67 (inactive). As to `Cc1ccc2nc(-c3ccc(O)cc3)c(Nc3ccc4c(c3)OCO4)n2c1`, the z-score is 0.53 (inactive). Next, `CC(C)CC(=O)C1CCCN(C(=O)c2ccc(N3CCC(O)CC3)nc2)C1` (centres undefined): 0.49 (inactive).

Turning to `COc1ccc2c(c1)c(=O)c(S(=O)(=O)c1ccc(F)cc1)cn2CC(=O)Nc1ccc(C)cc1C`, the z-score was -1.75 (inactive). Under `COc1ccccc1Nc1cc(C(=O)NCCCN(C)C2CCCCC2)c2ccccc2n1` stands -0.07 (inactive); under `Cn1c(C2CCN(C(=O)CSc3nnc(N)s3)CC2)nc2ccccc21`, 0.47 (inactive). In the case of `CCOc1ccc(NC(=O)c2cnn(-c3ccccc3)c2-n2cccc2)cc1`, the z-score was 0.15 (inactive). Take `Cc1nc(SCCOc2ccc(Cl)cc2)[nH]c(=O)c1Cc1ccccc1`: the z-score is -1.27 (inactive). For `COc1cccc(OCc2cc(C(=O)N(C)Cc3nncn3C)n[nH]2)c1`, the z-score was -1.49 (inactive).

`COC(=O)c1ccc(NC(=O)c2cccc3c2C(=O)N(C2CCCCC2)C3)cc1`: the z-score is -0.11 (inactive). Turning to `CC(NC(=O)CCN1CCN(C)CC1)c1cnn(-c2ccccc2)c1` (centres undefined), the z-score was 0.09 (inactive).

In the case of `O=C(CCc1cccc(Cl)c1)NC1COCC1Cc1ccncc1` (centres undefined), the z-score was -0.84 (inactive). For `COCCN(CC=Cc1ccccc1)Cc1ccc2nonc2c1`, the z-score was 0.18 (inactive). For `COc1c(Cl)cc(C(=O)N(Cc2ccccc2F)C2CCS(=O)(=O)C2)cc1Cl` (centres undefined), the z-score was -0.89 (inactive). Turning to `O=C1CC(c2nnc(Cc3ccc(Cl)cc3)o2)CN1c1ccccc1` (centres undefined), the z-score was 0.07 (inactive). With `Cc1c[nH]c(CNC(=O)COCc2nc3ccc(F)cc3[nH]2)c(C)c1=O`, the z-score is -1.57 (inactive). As for `COc1ccc(C(=O)Nc2onc3c2CCCC3)cc1`, the z-score was -2.06 (inactive). Regarding `CCCCOCC(=O)N1CCCC(c2ccn(CC(=O)O)n2)C1` (centres undefined), the z-score was -2.17 (inactive). For `Cc1cccc(NC(=O)C2CCCN2S(=O)(=O)c2cccc3nsnc23)c1C` (centres undefined), the z-score was 0.05 (inactive). With `COc1cccc(CNC(=O)CCC(=O)N2CC3CCCN3c3ccccc32)c1` (centres undefined), the z-score is -0.45 (inactive). Consider `CCC(=O)N1CCc2cc(Br)cc(S(=O)(=O)CCC(=O)NCc3ccccc3OC)c21`, for which the z-score was -0.86 (inactive). Take `CN(CC(=O)Nc1cccc(C(F)(F)F)c1)S(=O)(=O)c1cccs1`: the z-score was -1.64 (inactive). On to `CCc1cc2c(cc(C(=O)OC)n2Cc2nc(-c3ccc(C)cc3)oc2C)s1`, for which the z-score was -0.09 (inactive). Next, `CC(C)(C)C(Cn1ccnc1)NC(=O)C=Cc1cc(CO)cs1` (centres undefined): 0.54 (inactive). Take `Cc1ccc(-c2nc3cccc(C)n3c2Nc2ccc3c(c2)OCCO3)cc1`: the z-score is 0.46 (inactive).

`Cc1cc(C)cc(NS(=O)(=O)c2ccc3[nH]cc(C(=O)N4CCCCC4)c(=O)c3c2)c1`: the z-score is -1.09 (inactive). Regarding `COC(=O)c1ccc(C2C(C(=O)Nc3ccccc3)=C(C)Nc3nc4ccccc4n32)cc1` (centres undefined), the z-score is -1.77 (inactive). Regarding `c1ccc(-c2noc(CCn3ccnc3-c3cnsc3)n2)nc1`, the z-score was 0.47 (inactive). For `CCOc1ccc(-c2n[nH]c3c2C(c2ccccc2OC)N(c2ccc(Br)cc2)C3=O)cc1` (centres undefined), the z-score is -0.62 (inactive). As for `Cc1ccc(Cl)cc1NC(=O)CCS(=O)(=O)c1ccc(Br)s1`, the z-score is -1.34 (inactive). For the molecule `CN1CCN(CC2(CNC(=O)CN(C)Cc3cccnc3)CC2)CC1`, the z-score is -0.08 (inactive). Next, `CC(Sc1oc(-c2ccco2)nc1S(=O)(=O)c1ccc(Br)cc1)c1ccccc1` (centres undefined): -1.12 (inactive); `COc1ccccc1C1C(C(=O)N2CCCCC2)=C(C)Nc2nc3ccccc3n21` (centres undefined): -0.33 (inactive); `CN(Cc1cnn(-c2ccc(F)cc2)c1)C(=O)C(C)(C)N1CCOCC1`: -1.96 (inactive). On to `O=C(c1n[nH]c2ccccc12)N1CCc2nc(-c3cccc(F)c3)[nH]c2C1`, for which the z-score was -1.33 (inactive).
